Compound activity as filed in PubChem.
D1 PAM – human D1 dopamine receptor positive modulation | P21728 | HEK293 TREx D1 cells, calcium flux, dopamine EC20 potentiation | potentiation, % at 10 µM | hit rate 0.036% among 360,000 | AID 504651; in the data active = potentiation above about 30%; also: 0% is about no effect
Target sequence (P21728 whole entry, looked up): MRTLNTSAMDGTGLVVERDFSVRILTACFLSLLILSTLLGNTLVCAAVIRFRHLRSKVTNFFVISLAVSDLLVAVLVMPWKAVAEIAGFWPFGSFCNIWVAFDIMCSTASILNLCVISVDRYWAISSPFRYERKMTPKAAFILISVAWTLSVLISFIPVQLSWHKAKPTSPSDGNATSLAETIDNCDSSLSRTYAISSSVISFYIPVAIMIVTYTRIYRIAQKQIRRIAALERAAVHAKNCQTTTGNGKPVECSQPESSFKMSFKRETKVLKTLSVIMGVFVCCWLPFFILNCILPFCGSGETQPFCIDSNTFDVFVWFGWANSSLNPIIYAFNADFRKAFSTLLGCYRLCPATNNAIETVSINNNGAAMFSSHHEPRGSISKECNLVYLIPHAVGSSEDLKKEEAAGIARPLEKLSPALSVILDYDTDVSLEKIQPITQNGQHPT
D1 agonist – human D1 receptor agonism. P21728. HEK293 T-REx D1 cells, calcium flux, agonist mode. activation, % at 2 µM. hit rate 1% among 360,000; also: 0% is about no effect
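Inducible HEK293 T-REx D1 cells, force-coupled to calcium signalling, were plated at 4000 cells/well with tetracycline and held overnight at 30 C. After no-wash calcium dye loading, compound-evoked calcium rise over 180 s flagged agonists.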
D1 antagonist – human D1 dopamine receptor antagonism | P21728 | HEK293 TREx D1 cells, calcium flux, dopamine EC80; hits give low values | activity change, negative = inhibition, % at 10 µM | hit rate 3.2% among 360,000 | AID 504652; in the data active = activity change below about -30%; also: % is scaled to controls: 0 for no effect and ±100 for the full control effect
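HEK293 T-REx cells expressing inducible, force-coupled D1 receptor; no-wash Ca dye, 30–90 min RT. Cmpd → 180 s read at 1 Hz → EC80 DA → 180 s read.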
TRHR PAM – TRH receptor (human) allosteric enhancement. TRHR cells, fluo-8 calcium fluorescence, EC20 TRH enhancement. P34981. hit rate 0.66% among 360,000. enhancement, % at 2 µM. AID 493056; in the data active = enhancement above about 30%; also: 0% is about no effect
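Enhancer read-out: after compound pinning and an initial kinetic agonist-mode read, an EC20 of TRH (10 nM final) was injected and fluo-8 calcium signal (Ex 480/Em 530) followed at 1 s/cycle for 100 cycles in TRHR-expressing cells.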
TRHR agonist – TRH receptor (human) agonism. P34981. TRHR cells, calcium flux fluo-8, FDSS agonist mode. activation, % at 2 µM. hit rate 0.18% among 360,000. AID 493084; also: 0% is about no effect
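Fluo-8-loaded TRHR cells; 10 s baseline, compound added, kinetic Ca2+ fluorescence read 1/s, agonist mode.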
Active calls of the source: *. Rows were chosen to be rich in hits. Some 4.7% of all compounds tested hit in one or more screens of this group. Rule as the data show it, unless noted: active = activation above about 30%; inactive = the rest.

SMILES | D1 PAM | D1 agonist | D1 antagonist | TRHR PAM | TRHR agonist
CCCCNC(=S)Nc1cc(S(=O)(=O)N2CCCCC2)ccc1C | -14.9 | 23.2 | -36.8* | -11.7 | 1.2
COc1cccc(NC(=S)NN2CCN(C)CC2)c1 | -9.7 | 0.5 | 3.2 | 0.9 | 0.3
COCCN=C1N[C@@H](c2ccccc2)C(C(=O)OC)=C(C)N1Cc1ccccc1 | -2.5 | 1.9 | -3.9 | 25.0 | 0.8
CCn1c(O)c(N=NC(=O)C2C(=O)NCC2c2ccccc2)c2ccccc21 (stereo not given) | -2.5 | 1.0 | -80.2* | -6.0 | -1.0
CN(Cc1ccccc1)C(=O)c1nc2ccccn2c1CN1CCc2sccc2C1 | -4.3 | 2.6 | -32.8* | -5.9 | -0.7
Cc1ccc(CNC(=O)CCCn2c(=O)[nH]c3ccc(Br)cc3c2=O)cc1 | -0.7 | 0.5 | -1.2 | 2.2 | 0.0
Cc1ccc(NC(=O)CN(C)C(=O)CSc2nc3ccccc3c(=O)n2Cc2ccco2)cc1 | -1.7 | 2.5 | -33.2* | 0.8 | -0.2
Cc1ccc(Oc2ccc(S(=O)(=O)Nc3ccc(C(=O)O)cc3)cc2)cc1 | -3.5 | 2.2 | -41.7* | -4.9 | 0.0
COc1ccc(NS(=O)(=O)c2ccc3oc(SC(C)C(N)=O)nc3c2)cc1 (stereo not given) | -5.1 | -0.1 | -0.5 | -10.5 | -0.2
O=C(OCc1c(Cl)nc2sccn12)c1cc2c(s1)CCCC2 | -3.1 | 2.7 | 4.2 | 32.5* | 0.1
Cc1ccc(N2CCN(C(=O)c3cccn4c(=O)c5ccc(Cl)cc5nc34)CC2C)cc1 (stereo not given) | 0.2 | 4.5 | 18.4 | 6.3 | 0.2
CSc1nsc(/C=C/Nc2cccc(Cl)c2)c1C#N | -8.4 | 7.2 | -33.2* | -3.1 | 1.9
COc1ccc(C)cc1-n1c(SCC(=O)NCc2ccco2)nc2c([nH]c3ccccc32)c1=O | -3.0 | 0.3 | 7.5 | 8.2 | -0.4
CCCOC(=O)C(=O)NNc1ccccc1 | -13.3 | 1.7 | -3.7 | 32.1* | 0.2
O=S(=O)(NCC(c1ccco1)N1CCN(c2ccc(F)cc2)CC1)c1ccc(F)cc1 (stereo not given) | -5.2 | 0.3 | -33.6* | -0.5 | 0.4
CC(=O)c1cccc(NC(=O)CSc2ncc(C(=O)Nc3ccccc3)c(=O)n2C)c1 | -3.5 | 4.4 | -0.9 | 1.3 | 0.1
COC(=O)CN(c1ccccc1C)S(C)(=O)=O | -4.0 | 1.3 | -37.9* | -3.7 | 0.3
COc1cc(NC(=O)Cc2cccs2)cc(OC)c1 | 14.7 | 1.6 | -32.9* | 1.0 | 0.4
CCOC(=O)c1ccc(NC(=S)N(CCCN2CCCC2)Cc2ccco2)cc1 | -7.4 | 9.1 | -13.9 | 2.7 | 0.4
O=C(O)c1ccc(Cn2ccc3ccccc32)o1 | -3.1 | 7.9 | -36.3* | 1.6 | 0.0
O=C(CSc1nc2ccsc2c(=O)n1Cc1ccccc1F)NCc1ccccc1 | -2.8 | 4.0 | -19.9 | -2.5 | 0.4
COc1ccc(Cl)cc1NC(=O)CN(C)C(=O)Cc1ccc2c(c1)CCC2 | 4.3 | 0.0 | 7.7 | -2.3 | -0.3
O=C(CNC(=O)c1ccccc1)N/N=C/c1cccs1 | 1.5 | 0.2 | 9.3 | -0.2 | 0.1
CN(C)C=Nc1ccccc1C1C=NNC1=O (stereo not given) | -4.8 | 1.2 | -34.3* | -6.0 | 1.0
COc1ccc(NC(=O)CCc2c(C)nn(-c3ccc(N4CCCCC4)nn3)c2C)cc1Cl | 6.9 | 0.0 | -12.5 | 3.0 | -0.3
COc1ccc(C2Nc3ccc4ccccc4c3-c3c2c(=O)oc2ccccc32)cc1 (stereo not given) | 0.1 | 4.1 | -3.0 | -1.6 | -0.4
Cc1cc2ncn(S(=O)(=O)N3CCCCC3)c2cc1C | -3.0 | -0.9 | -32.7* | -5.3 | -0.5
Cn1cc(S(=O)(=O)N2CCCC2)cc1C(=O)NCc1ccc(Cl)cc1 | -6.0 | 2.1 | -33.2* | 0.3 | -0.2
NC(=O)NC(=O)COC(=O)c1cccc(S(=O)(=O)N2CCCCCC2)c1 | -5.5 | 1.2 | -43.6* | 2.7 | 0.5
Cc1nn2c(=O)c3c4c(sc3nc2n1-c1ccccc1)COC(C)(C)C4 | 5.2 | 2.6 | 1.9 | 39.5* | -1.0
